# From PubChem BioAssay (NCI)
# About 79,000 compounds went through this panel and 15% of them were active in at least one assay; those are over-represented in the sample as a whole. Unmarked numbers belong to inactive results. The source made the active and inactive calls. Cut-off read from the data, not from the text of the source: active = growth inhibition above about 70%; inactive = the rest.
# Key:
# [1] = NCI Yeast Anticancer Drug Screen. Data for the rad50 strain (AID 155);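 note: 0% = growth of vehicle-only cultures of the same strain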; conditions: S. cerevisiae rad50 strain growth inhibition, stronger effect = higher value
# Method in brief: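 DNA repair mutant yeast, compound exposure, growth read-out; inhibition is taken relative to vehicle.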
# [2] = NCI Yeast Anticancer Drug Screen. Data for the mec2-1 strain (AID 157); conditions: S. cerevisiae mec2-1 strain, stronger effect = higher value
# Method in brief: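 Cells of the genetically defined mec2-1 yeast strain are incubated with test compound. Inhibition of growth is calculated against vehicle-treated controls.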
# [3] = NCI Yeast Anticancer Drug Screen. Data for the sgs1 mgt1 strain (AID 161);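 note: 0% = growth of cultures given vehicle only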; conditions: S. cerevisiae sgs1 mgt1 strain, stronger effect = higher value
# Method in brief: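 Genetically altered yeast, compound exposure, growth inhibition relative to vehicle.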
# [4] = NCI Yeast Anticancer Drug Screen. Data for the cln2 rad14 strain (AID 165);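 note: 0% = growth equal to vehicle treated cultures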; conditions: S. cerevisiae cln2 rad14 strain, stronger effect = higher value
# Method in brief: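 The screen exposed genetically defined yeast (cln2 rad14) to test compounds and scored growth inhibition relative to vehicle-treated controls.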
# [5] = NCI Yeast Anticancer Drug Screen. Data for the bub3 strain (AID 167); conditions: S. cerevisiae bub3 mutant strain, stronger effect = higher value
# Method in brief: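 In this screen, a yeast mutant lacking normal mitotic checkpoint function is challenged with compound. Relative growth versus vehicle gives the inhibition value.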
# [6] = NCI Yeast Anticancer Drug Screen. Data for the mlh1 rad18 strain (AID 175); conditions: S. cerevisiae mlh1 rad18 strain growth inhibition, stronger effect = higher value
# Method in brief: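 Compound-treated yeast growth, normalised to vehicle controls. Strain bears defined DNA repair mutations.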
# [7] = at 5.0 µM (retest, dose inferred, filed as 0.5)
# [8] = at 50.0 µM (retest, dose inferred, filed as 5.0)
SMILES,"growth inhibition [1, 7]","growth inhibition [1, 8]",growth inhibition ([1]; at 50.0 µM),"growth inhibition [2, 7]","growth inhibition [2, 8]",growth inhibition ([2]; at 50.0 µM),"growth inhibition [3, 7]","growth inhibition [3, 8]",growth inhibition ([3]; at 50.0 µM),"growth inhibition [4, 7] [%]","growth inhibition [4, 8]",growth inhibition ([4]; at 50.0 µM),"growth inhibition [5, 7]","growth inhibition [5, 8]",growth inhibition ([5]; at 50.0 µM),"growth inhibition [6, 7]","growth inhibition [6, 8]",growth inhibition ([6]; at 50.0 µM)
CC(=O)Nc1ccc(N=Cc2cc(Cl)cc(Cl)c2O)cc1,82% (active),99% (active),80.2% (active),90% (active),99% (active),73.5% (active),97% (active),95% (active),89.3% (active),54,94% (active),53%,97% (active),97% (active),81.7% (active),80% (active),99% (active),65.8%
C[C@]12CC[C@@H]3c4ccc(O)cc4CC[C@H]3[C@@H]1CC[C@@H]2NCCCCCCO,21%,25%,14.6%,18%,19%,48.6%,18%,38%,34.4%,26,31%,-13.2%,15%,34%,-6.1%,21%,37%,-3.2%
c1ccc(C(CNCCN2CCCCCC2)C2CCCCC2)cc1 (configuration not stated),21%,12%,82.5% (active),13%,22%,44.6%,26%,-9%,89.8% (active),10,16%,74.7% (active),22%,20%,66.5%,18%,23%,87.2% (active)
OCC(c1ccccc1)c1ccccc1,24%,42%,77.8% (active),2%,6%,54.5%,41%,34%,76.5% (active),2,9%,-14.2%,39%,43%,18%,11%,22%,80.2% (active)
CCC(COS(=O)(=O)c1ccc(C)cc1)(COS(=O)(=O)c1ccc(C)cc1)COS(=O)(=O)c1ccc(C)cc1,3%,0%,13.7%,-3%,0%,4.35%,-17%,-38%,42%,3,14%,57.9%,3%,10%,21.6%,-35%,-40%,25.8%
O=S1OCCS1 (configuration not stated),10%,87% (active),98.8% (active),4%,90% (active),99% (active),11%,87% (active),98.5% (active),-3,74% (active),97.4% (active),-1%,92% (active),99.2% (active),7%,95% (active),98.7% (active)
O=C(Nc1ccccc1C(=O)O)c1ccccc1,-7%,50%,44%,2%,-6%,23.5%,-5%,-22%,79.7% (active),-2,-14%,-11.6%,-14%,30%,36%,-7%,23%,78.2% (active)
COc1ccc2c(c1)C(O)=C(CC=C(C)C)C(=O)C2=O,-2%,16%,26.8%,22%,46%,35%,27%,61%,20.2%,7,1%,46.3%,8%,23%,4.1%,35%,79% (active),41.4%
O=C(/C=C/c1cccnc1)c1cc(Cl)ccc1O,3%,61%,86.9% (active),3%,40%,23.9%,-3%,22%,56.9%,1,24%,26.6%,1%,71% (active),5.2%,5%,48%,42.5%
